Laboratory results from PubChem BioAssay (NCI).
Compounds without any hit were thinned out: in the full panel of roughly 83,000, 20% have a hit.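 Assay: single dose, 48 h. Readout: percent growth (0 = no net growth; negative = cell death). Active: <10.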 The source made the active and inactive calls.

How the values were obtained:
Experiment in all cases: NCI-60 one-dose screen, 48 h (100 = growth as untreated, 0 = no growth, -100 = all killed)
Conditions in all cases: 10 µM
SK-MEL-2 melanoma = test system: SK-MEL-2 melanoma
EKVX NSCLC = test system: EKVX NSCLC
SN12C renal = test system: SN12C renal
UO-31 renal = test system: UO-31 renal
TK-10 renal = test system: TK-10 renal
ACHN renal = test system: ACHN renal
CAKI-1 renal = test system: CAKI-1 renal
A498 renal = test system: A498 renal
CCRF-CEM leukemia = test system: CCRF-CEM leukemia
MOLT-4 leukemia = test system: MOLT-4 leukemia
RPMI-8226 leukemia = test system: RPMI-8226 leukemia
OVCAR-8 ovarian = test system: OVCAR-8 ovarian
OVCAR-5 ovarian = test system: OVCAR-5 ovarian
OVCAR-4 ovarian = test system: OVCAR-4 ovarian
SK-OV-3 ovarian = test system: SK-OV-3 ovarian
IGROV1 ovarian = test system: IGROV1 ovarian
OVCAR-3 ovarian = test system: OVCAR-3 ovarian
HS 578T breast = test system: HS 578T breast
NCI/ADR-RES ovarian = test system: NCI/ADR-RES ovarian

Measured: growth

O=C(Nc1ccc(I)cc1)Nc1nc2ccc([N+](=O)[O-])cc2s1
active: SK-MEL-2 melanoma -91% | EKVX NSCLC -93% | SN12C renal -97.7% | UO-31 renal -100% | TK-10 renal -92% | ACHN renal -100% | CAKI-1 renal -100% | A498 renal -91.6% | CCRF-CEM leukemia -81.1% | MOLT-4 leukemia -58.1% | RPMI-8226 leukemia -71.7% | OVCAR-8 ovarian -76.1% | OVCAR-5 ovarian -98.4% | OVCAR-4 ovarian -77.3% | SK-OV-3 ovarian -69.9% | IGROV1 ovarian -95.7% | OVCAR-3 ovarian -92% | HS 578T breast -64.9% | NCI/ADR-RES ovarian -88.4%

COc1ccc([C@H]2C(C(=O)c3ccc(Cl)cc3)C3(N[C@@H]2c2ccccc2)C(=O)Nc2ccc(Br)cc23)cc1 (stereo not given in full)
active: SK-MEL-2 melanoma -64.5% | EKVX NSCLC 6.66% | SN12C renal -81.3% | UO-31 renal 0.589% | TK-10 renal 9.79% | ACHN renal 0.391% | CAKI-1 renal 2.8% | A498 renal -7.09% | RPMI-8226 leukemia -10.6% | OVCAR-5 ovarian -20% | IGROV1 ovarian 7.23% | OVCAR-3 ovarian -30.8% | HS 578T breast -7.39% | NCI/ADR-RES ovarian -27.2%
inactive: CCRF-CEM leukemia 13.9% | MOLT-4 leukemia 12.1% | OVCAR-8 ovarian 14.9% | OVCAR-4 ovarian 17.2% | SK-OV-3 ovarian 22.6%

CN1C(=O)/C(=C/c2ccc3ncsc3c2)NC1=NC12CC3CC(CC(O)(C3)C1)C2
inactive: EKVX NSCLC 12.3% | TK-10 renal 39.2% | OVCAR-8 ovarian 16% | OVCAR-4 ovarian 32% | SK-OV-3 ovarian 18.6% | NCI/ADR-RES ovarian 10.8%
active: SK-MEL-2 melanoma -82.3% | SN12C renal 4.63% | UO-31 renal -0.057% | ACHN renal 0.736% | CAKI-1 renal 8.2% | A498 renal -10.5% | CCRF-CEM leukemia 5.06% | MOLT-4 leukemia 4.59% | RPMI-8226 leukemia -7.67% | OVCAR-5 ovarian 7.24% | IGROV1 ovarian 8.51% | OVCAR-3 ovarian 0.338% | HS 578T breast -10.5%

C=C(c1ccc(OC)c(N)c1)c1cc(C)nc2ccccc12
active: SK-MEL-2 melanoma -23.7% | SN12C renal 6.5% | CCRF-CEM leukemia 5.19% | OVCAR-8 ovarian 8.32% | OVCAR-3 ovarian -4.17% | NCI/ADR-RES ovarian -29%
inactive: EKVX NSCLC 21.5% | UO-31 renal 21.4% | TK-10 renal 78.1% | ACHN renal 24.5% | CAKI-1 renal 27.1% | A498 renal 118% | MOLT-4 leukemia 12.5% | RPMI-8226 leukemia 10.9% | OVCAR-5 ovarian 26.3% | OVCAR-4 ovarian 57.8% | SK-OV-3 ovarian 21.7% | IGROV1 ovarian 17.1% | HS 578T breast 38.9%

Clc1ccc(/C=N/Nc2ncnc3sc4c(c23)CCN(Cc2ccccc2)C4)cc1
active: SN12C renal -62.4% | TK-10 renal -76.1% | A498 renal -32.2% | CCRF-CEM leukemia -24.2% | MOLT-4 leukemia 4.13% | OVCAR-8 ovarian -56.2% | OVCAR-5 ovarian -18.8% | OVCAR-4 ovarian -75.9% | OVCAR-3 ovarian -79.9% | HS 578T breast -11% | NCI/ADR-RES ovarian -55.2%
inactive: SK-MEL-2 melanoma 93.5% | EKVX NSCLC 56.7% | UO-31 renal 22.1% | ACHN renal 27.4% | CAKI-1 renal 34.5% | RPMI-8226 leukemia 14% | SK-OV-3 ovarian 30.3% | IGROV1 ovarian 34.4%

CN1CCN(c2ccc(C(=O)/C=C/c3cc(Br)ccc3F)cc2)CC1
inactive: SK-MEL-2 melanoma 107% | EKVX NSCLC 55.7% | SN12C renal 38.2% | UO-31 renal 44.2% | TK-10 renal 88.6% | ACHN renal 63.7% | CAKI-1 renal 50% | A498 renal 107% | MOLT-4 leukemia 24% | OVCAR-8 ovarian 64.2% | OVCAR-5 ovarian 135% | OVCAR-4 ovarian 59.6% | SK-OV-3 ovarian 44.4% | IGROV1 ovarian 33.1% | OVCAR-3 ovarian 33.8% | HS 578T breast 95.1% | NCI/ADR-RES ovarian 35.3%
active: CCRF-CEM leukemia -11.4% | RPMI-8226 leukemia -24.7%

O=C(c1ccc(O)cc1)C1[C@H](c2ccccc2Br)[C@@H](c2ccccc2)NC12C(=O)Nc1ccc(Cl)cc12 (stereo not given in full)
inactive: EKVX NSCLC 10.5% | UO-31 renal 13.6% | OVCAR-4 ovarian 17% | SK-OV-3 ovarian 29.6% | NCI/ADR-RES ovarian 11.2%
active: SK-MEL-2 melanoma -72.9% | SN12C renal -46.3% | TK-10 renal 7.92% | ACHN renal 2.5% | CAKI-1 renal 8.16% | A498 renal 9.06% | CCRF-CEM leukemia 4.97% | MOLT-4 leukemia -16.2% | RPMI-8226 leukemia 4.84% | OVCAR-8 ovarian 4.97% | OVCAR-5 ovarian -2.71% | IGROV1 ovarian 7.88% | OVCAR-3 ovarian -46.2% | HS 578T breast 5.54%

Cc1ccc(CSc2nc(Cl)c(C#N)c(-c3ccc(F)cc3)n2)cc1
inactive: SK-MEL-2 melanoma 92.1% | EKVX NSCLC 79.6% | SN12C renal 70.2% | UO-31 renal 67.9% | TK-10 renal 91.7% | ACHN renal 85.4% | CAKI-1 renal 67.1% | A498 renal 91.6% | CCRF-CEM leukemia 67.7% | MOLT-4 leukemia 61.9% | RPMI-8226 leukemia 58.5% | OVCAR-8 ovarian 83.8% | OVCAR-5 ovarian 94.1% | OVCAR-4 ovarian 81.6% | SK-OV-3 ovarian 88.3% | IGROV1 ovarian 95.8% | OVCAR-3 ovarian 86.3% | HS 578T breast 86.7% | NCI/ADR-RES ovarian 72.4%

CO[C@H]1CSS[C@@H]1Cn1nc(-c2ccc(Oc3ccccc3)cc2)c2c(N)ncnc21
inactive: EKVX NSCLC 18% | SN12C renal 24.6% | UO-31 renal 17.7% | ACHN renal 10% | CAKI-1 renal 11.3% | A498 renal 92.8% | RPMI-8226 leukemia 36.4% | OVCAR-8 ovarian 48.2% | OVCAR-5 ovarian 28.5% | OVCAR-4 ovarian 50.2% | IGROV1 ovarian 29.4% | OVCAR-3 ovarian 61.2% | HS 578T breast 28.4% | NCI/ADR-RES ovarian 42.6%
active: SK-MEL-2 melanoma -34% | TK-10 renal 0.0625% | CCRF-CEM leukemia -16% | MOLT-4 leukemia -20.6% | SK-OV-3 ovarian -1.28%

Cc1nc(Nc2nc(C)c3ccc(OCCN4CCOCC4)cc3n2)[nH]c(=O)c1C
active: SK-MEL-2 melanoma -90.3% | EKVX NSCLC -3.4% | SN12C renal -10.4% | UO-31 renal -63.8% | ACHN renal -50.2% | CAKI-1 renal -38.4% | A498 renal -79% | CCRF-CEM leukemia -7.55% | MOLT-4 leukemia 1.13% | RPMI-8226 leukemia 7.09% | OVCAR-8 ovarian 0.429% | OVCAR-5 ovarian -39.9% | OVCAR-4 ovarian -22.1% | SK-OV-3 ovarian -6.44% | IGROV1 ovarian -14% | OVCAR-3 ovarian 3.38% | NCI/ADR-RES ovarian -19.5%
inactive: TK-10 renal 17.6%

CC(=O)Nc1ccc(-c2cn(-c3cccc(C(=O)Nc4cc(C(F)(F)F)cc(C(F)(F)F)c4)c3)nn2)cn1
active: SK-MEL-2 melanoma -38.6% | EKVX NSCLC -25.7% | SN12C renal -50.1% | UO-31 renal 1.1% | TK-10 renal -10.4% | ACHN renal -26.2% | CAKI-1 renal -44.3% | A498 renal -30.2% | CCRF-CEM leukemia -25.4% | MOLT-4 leukemia -37.1% | RPMI-8226 leukemia -43.7% | OVCAR-8 ovarian -32.8% | OVCAR-5 ovarian -10.6% | OVCAR-4 ovarian -24.6% | SK-OV-3 ovarian -21.1% | IGROV1 ovarian -38.4% | OVCAR-3 ovarian -30.9% | HS 578T breast -9.63% | NCI/ADR-RES ovarian 1.76%

CNCc1cccc2c1OCCCCCC[C@@](C)(O)CC1(CC1)S(=O)(=O)c1ccc(cc1)-c1cnc(N)c(n1)C(=O)N2
active: SK-MEL-2 melanoma -98.7% | EKVX NSCLC -97.4% | SN12C renal -93.9% | UO-31 renal -96.8% | TK-10 renal -92% | ACHN renal -100% | CAKI-1 renal -94.6% | A498 renal -94.5% | CCRF-CEM leukemia -6.39% | MOLT-4 leukemia -44.5% | RPMI-8226 leukemia -31.3% | OVCAR-8 ovarian -65.5% | OVCAR-5 ovarian -89.7% | OVCAR-4 ovarian -76.9% | SK-OV-3 ovarian -87.9% | IGROV1 ovarian -91.2% | HS 578T breast -40.5% | NCI/ADR-RES ovarian -92.1%

O=C1Nc2ccc(F)cc2/C1=C/c1cccc(OCc2ccccn2)c1
active: SN12C renal 9.51% | CCRF-CEM leukemia 3.93% | HS 578T breast -6.56% | NCI/ADR-RES ovarian 7.99%
inactive: SK-MEL-2 melanoma 46.6% | EKVX NSCLC 28.3% | UO-31 renal 34% | TK-10 renal 80.9% | ACHN renal 37.9% | CAKI-1 renal 17.2% | A498 renal 87.3% | MOLT-4 leukemia 12.1% | RPMI-8226 leukemia 18.6% | OVCAR-8 ovarian 25.7% | OVCAR-5 ovarian 60.4% | OVCAR-4 ovarian 61.3% | SK-OV-3 ovarian 69.6% | IGROV1 ovarian 41.9% | OVCAR-3 ovarian 27%
